Molecules are shown by their SMILES. Where “and” joins values, the source holds several entries; their conditions need not be identical. Equal entries are not always repeated. In all, about 6,400 compounds went through this assay and about 610 (9.5%) were called active. Rule as the data show it: active = activity change below about -70%; inconclusive = no clear call, values can overlap the other calls; inactive = above that. Many of the other results were omitted from the sample, so actives are more common in it than they were. A structure can be active in one record and inactive in another.

A short description of this assay: Toxoplasma gondii ME49Luc growth in HeLa cells, luciferase, no IFN-y, primary screen (AID 1259421). To be noted: T. gondii ME49Luc in HeLa, 72 h, stronger effect = lower value, concentration not given here.
Turning to `O[C@@H]1[C@H](O)[C@@H](CCl)O[C@H]1n1cnc2c(NC3CC4CCC3C4)ncnc21` (stereo partly drawn), the activity change, negative = inhibition is 20.5% (inactive).
The figure for `COc1cc(OC)c2c(c1)OC(c1ccccc1)CC2=O` (stereo not drawn) is 34.9% (inactive).
On to `NC(=S)N/N=C/c1ccncc1`, for which the activity change, negative = inhibition was 6.58% (inactive).
As for `CC(C)(C)NC(=O)N[C@H](C(=O)N1C[C@H]2[C@@H]([C@H]1C(=O)NC(CC1CCC1)C(=O)C(N)=O)C2(C)C)C(C)(C)C` (stereo partly drawn), the figure is 0.503% (inactive).
Consider `C=C[C@@H]1C[C@]1(NC(=O)[C@@H]1C[C@@H]2CN1C(=O)[C@H](C(C)(C)C)NC(=O)O[C@@H]1C[C@H]1CCCCCc1nc3ccc(OC)cc3nc1O2)C(=O)NS(=O)(=O)C1CC1`, for which the activity change, negative = inhibition was 0.122% (inactive).
As for `COc1cc2c(cc1OC)C1Cc3ccc(OC)c(OC)c3CN1CC2` (stereo not drawn), the figure is 8.53% (inactive); as for `Cc1cc(NC(=O)Nc2ccc(N(C)C)cc2)c2cc(F)cc(F)c2n1`, 31.3% (inactive); as for `Cc1cccc(/C=N/Nc2cc(N3CCOCC3)nc(OCCc3ccccn3)n2)c1`, -83.9% (active).
The figure for `CC(C)O.CC(C)O.CC(C)O.[In]` is 12.3% (inactive).
As for `N[C@@H]1CN(c2c(F)cc3c(=O)c(C(=O)O)cn([C@@H]4C[C@@H]4F)c3c2Cl)CC12CC2`, the activity change, negative = inhibition is -6.27% (inactive).
The figure for `CC(=O)NC1=NN(C(C)=O)C(C)(c2ccccc2)S1` (stereo not drawn) is -32.2% (inactive); for `Cc1cnc(Nc2ccc(N3CCN(C)CC3)cc2)nc1Nc1cccc(S(=O)(=O)NC(C)(C)C)c1` it is -76.6% (active); for `CN(C)C(=O)Nc1cccc(-c2ccc(N(C)C)cc2)c1` it is 27.1% (inactive).
Regarding `O=C(/C=C\n1cnc(-c2cc(C(F)(F)F)cc(C(F)(F)F)c2)n1)N1CC(F)(F)C1`, the activity change, negative = inhibition was -81.3% (active).
Regarding `CC[C@H](C)[C@H](NC(=O)[C@H](Cc1ccc(O)cc1)NC(=O)[C@@H](NC(=O)[C@H](CCCN=C(N)N)NC(=O)[C@@H](N)CC(=O)O)C(C)C)C(=O)N[C@@H](Cc1cnc[nH]1)C(=O)N1CCC[C@H]1C(=O)O`, the activity change, negative = inhibition is 8.39% (inactive).
For the compound `O=C(NCCc1ccc(O)c(O)c1)C12CC3CC(CC(C3)C1)C2`, the activity change, negative = inhibition is 1.2% (inactive).
In the case of `CN1CCc2ccccc2Cc2[nH]c3ccccc3c2CC1`, the activity change, negative = inhibition was 12.1% (inactive).
Turning to `COC(=O)c1cc(Cl)ccc1OC`, the activity change, negative = inhibition was 1.3% (inactive).
As for `Nc1cc(Nc2ccc(S(N)(=O)=O)cc2)ncn1`, the figure is 14.5% (inactive).
As for `COc1ccnc(CS(=O)c2nc3ccc(OC(F)F)cc3[nH]2)c1OC` (stereo not drawn), the figure is 26.3% (inactive) and 7.86% (inactive); as for `Cc1noc(-c2ccc(-c3ccc(CC(=O)O)cc3)cc2)c1NC(=O)O[C@H](C)c1ccccc1`, 6.32% (inactive); as for `CC(O)CN(CCN(CC(C)O)CC(C)O)CC(C)O` (stereo not drawn), 15.4% (inactive).
Regarding `COc1ccc(F)c(F)c1C(=O)c1cnc(NC2CCN(S(C)(=O)=O)CC2)nc1N`, the activity change, negative = inhibition was -87.7% (active).
As for `Cn1ncc(Cl)c1-c1cc(C(=O)N[C@H](CN)Cc2cccc(F)c2)sc1Cl`, the activity change, negative = inhibition was -49.2% (inactive).
Take `Cc1[nH]c2ccccc2c1CCNCc1ccc(/C=C/C(=O)NO)cc1`: the activity change, negative = inhibition was -73.2% (active) and -76.5% (active).
As to `O=c1oc2cc(O)ccc2c2oc3cc(O)ccc3c12`, the activity change, negative = inhibition is 13.4% (inactive).
As for `CCCCC1C(=O)N(c2ccccc2)N(c2ccccc2)C1=O`, the figure is 10.6% (inactive) and 30.2% (inactive) and 17.8% (inactive).
As to `CCCCCCCCCCCCCCCC(=O)OC[C@H](NC(=O)C(Cl)Cl)[C@H](O)c1ccc([N+](=O)[O-])cc1`, the activity change, negative = inhibition was 7.24% (inactive) and 16.1% (inactive).
The figure for `CS(=O)(=O)Nc1cc2occ(NC=O)c(=O)c2cc1Oc1ccccc1` is 15.7% (inactive).
Regarding `O=C(CCCN1CCC(O)(c2cccc(C(F)(F)F)c2)CC1)c1ccc(F)cc1`, the activity change, negative = inhibition is 30.3% (inactive).
With `CC(=O)NS(=O)(=O)c1ccc(NC(=O)c2ccccc2C(=O)O)cc1`, the activity change, negative = inhibition was 1.07% (inactive).
Regarding `Nc1nc2c(sc(=O)n2[C@@H]2O[C@H](CO)[C@@H](O)[C@H]2O)c(=O)[nH]1`, the activity change, negative = inhibition is -8.34% (inactive).
For the compound `COc1cc2c(cc1OC)CC(=O)N(CCCN(C)C[C@@H]1Cc3cc(OC)c(OC)cc31)CC2`, the activity change, negative = inhibition was 13.9% (inactive).
As for `Cn1cc(-c2cnc3ccc4ccc(CS(=O)(=O)NCc5ccccn5)cc4c(=O)c3c2)cn1`, the figure is -4.03% (inactive); as for `O=C(OOC(=O)c1ccccc1)c1ccccc1`, 3.51% (inactive); as for `CCOc1cc2ncc(C#N)c(Nc3ccc(F)c(Cl)c3)c2cc1NC(=O)/C=C/CN(C)C`, -84.3% (active).
In the case of `CC(=O)N1CCN(CCOc2ccc(C3CCN(C4=Nn5c(nnc5C(F)(F)F)CC4)CC3)cc2)CC1`, the activity change, negative = inhibition is 7.85% (inactive).
Turning to `CC1=C(SCCO)C(=O)c2ccccc2C1=O`, the activity change, negative = inhibition was 29.8% (inactive).
Consider `C=CCN1CCCC1CNC(=O)c1cc2[nH]nnc2cc1OC` (stereo not drawn), for which the activity change, negative = inhibition is 3.75% (inactive).
As for `Cc1cn([C@H]2C[C@H](N=[N+]=[N-])[C@@H](CO)O2)c(=O)[nH]c1=O`, the figure is -81.6% (active); as for `CC(=O)C(C#N)C(=O)Nc1cc(Br)ccc1Br` (stereo not drawn), -2.2% (inactive) and 12.8% (inactive); as for `O=C(Nc1cccc(Cl)c1)c1ccccn1`, 154% (inactive).
Take `CN=C(NC#N)NCCSCc1csc(N=C(N)N)n1`: the activity change, negative = inhibition is 21.3% (inactive) and 9.18% (inactive).
With `Cc1nc(C)c(-c2ccc(C3CCC(CC(=O)O)CC3)cc2)nc1C(N)=O` (stereo not drawn), the activity change, negative = inhibition is 21.5% (inactive).
As for `C/C(=C\c1csc(C)n1)[C@@H]1C[C@@H]2O[C@]2(C)CCC[C@H](C)[C@H](O)[C@@H](C)C(=O)C(C)(C)[C@@H](O)CC(=O)N1`, the activity change, negative = inhibition is -94.8% (active).
`CC(C)C(=O)OC[C@H]1O[C@@H](n2ccc(N)nc2=O)[C@](C)(F)[C@@H]1OC(=O)C(C)C`: the activity change, negative = inhibition is 23.1% (inactive).
The figure for `CC(=O)O.CC(=O)O.[Cl][Pt+2][Cl].[NH-]C1CCCCC1.[NH2-]` is 1.41% (inactive); for `CCCCCCCCNC(C)C(O)c1ccc(SC(C)C)cc1` (stereo not drawn) it is -84.8% (active) and -78% (active) and 18.5% (inactive); for `COc1cc2c(cc1OC)[C@@H]1CC(=O)[C@@H](CC(C)C)CN1CC2` it is 11.3% (inactive) and 8.82% (inactive).
Turning to `CC1(C)Oc2ccc(C#N)cc2C(N2CCCC2=O)C1O` (stereo not drawn), the activity change, negative = inhibition is 4.23% (inactive).
The figure for `O=c1c(O)c(-c2ccccc2)oc2cc(O)ccc12` is 31.5% (inactive); for `C=CC(=O)Nc1cc2c(Nc3ccc(F)c(Cl)c3)ncnc2cc1OCCCN1CCOCC1` it is -41.3% (inactive); for `NCCc1ccn[nH]1` it is 7.65% (inactive).
The figure for `CC1(C)CC(=O)C(C2C3=C(CC(C)(C)CC3=O)Oc3ccccc32)C(=O)C1` (stereo not drawn) is 4.42% (inactive) and -1.95% (inactive); for `CC[C@H]1CN2CCc3cc(OC)c(OC)cc3C2C[C@@H]1CC1NCCc2cc(OC)c(OC)cc21` (stereo partly drawn) it is -81.1% (active) and -96.6% (active).
The figure for `O=C(NN1C(=O)[C@@H]2[C@@H]3C=C[C@@H]([C@H]4C[C@@H]34)[C@@H]2C1=O)c1ccc(C(F)(F)F)cc1` is 3.93% (inactive); for `Cc1cc(C)c2c(c1)[C@@H](N(Cc1cc(C(F)(F)F)cc(C(F)(F)F)c1)c1nnn(C)n1)CCCN2CC1CCC(C(=O)O)CC1` (stereo partly drawn) it is -80.5% (active); for `Cc1ccc(-n2[nH]c(C)c(N=Nc3cccc(-c4cccc(C(=O)O)c4)c3O)c2=O)cc1C` it is -77.8% (active).
Regarding `CN=C(NC#N)Nc1ccc(C2=NNC(=O)CC2C)cc1` (stereo not drawn), the activity change, negative = inhibition is 27% (inactive) and 4.42% (inactive).
With `COC(=O)C1C(O)CCC2CN3CCc4c([nH]c5ccccc45)C3CC21` (stereo not drawn), the activity change, negative = inhibition is 6.81% (inactive).
The figure for `COc1cc2c(cc1OC)C(c1ccc(N)cc1)=NNC(=O)C2` is -18.7% (inactive) and 7.52% (inactive); for `COc1cccc(OC)c1-c1ccc(C[C@H](NC(=O)c2c(Cl)cccc2Cl)C(=O)O)cc1` it is 4.91% (inactive); for `Brc1cccc(Nc2ncnc3cc4nc[nH]c4cc23)c1` it is 3.71% (inactive).
`CCC(=O)NS(=O)(=O)c1ccc(-c2c(-c3ccccc3)noc2C)cc1`: the activity change, negative = inhibition is 23.5% (inactive).
As to `O=C(O)c1cc(=O)c2ccc(Cl)cc2[nH]1`, the activity change, negative = inhibition was 9.46% (inactive) and -2.93% (inactive).
Regarding `O=C(O)c1ccc(Nc2ncc3c(n2)-c2ccc(Cl)cc2C(c2c(F)cccc2F)=NC3)cc1`, the activity change, negative = inhibition was -36.4% (inactive).
The figure for `Cc1ccc(C(=O)N(CCCN)[C@@H](c2oc3cc(Cl)ccc3c(=O)c2Cc2ccccc2)C(C)C)cc1` is -80.4% (active).
As to `C#C[C@]1(O)CCC2C3CCC4=C(CCC(=O)C4)C3CC[C@@]21C` (stereo partly drawn), the activity change, negative = inhibition is -83.2% (active).
With `O=c1[nH]c(=O)n([C@H]2CCCO2)cc1F`, the activity change, negative = inhibition is -87.1% (active) and -73.6% (active).
For the compound `COC(=O)C[C@](O)(CCCC(C)(C)O)C(=O)O[C@@H]1C(OC)=C[C@]23CCCN2CCc2cc4c(cc2[C@H]13)OCO4`, the activity change, negative = inhibition was -83.4% (active) and -83.9% (active) and -85.7% (active).
With `CCCCCCCC/C=C/CCCCCCCC(=O)NCCO`, the activity change, negative = inhibition is -10.5% (inactive).
With `Cc1cc(O)cc(=O)o1`, the activity change, negative = inhibition was 2.59% (inactive).
`CN(C)Cc1cccc(N=C(c2ccccc2)c2c(O)[nH]c3cc(C(=O)N(C)C)ccc23)c1`: the activity change, negative = inhibition is -81.4% (active).

The values are drawn from PubChem BioAssay AID1259421 (Broad Institute, 2018).
